This is a sample that favours compounds with a hit; in the whole collection about 6.9% have one here.
HP1b binding inh = blocks HP1-beta chromodomain binding to methylated histone tails; AlphaScreen HP1-beta / biotin-H3K9me3 peptide binding; Potency, µM (titrated, usually from 114 µM), actives largely listed as inhibitors; actives 0.56% (n = 390,000); AID 540317; note: nearly all actives have a fitted effect of over 70% in size
Target sequence (P83916 whole entry, looked up): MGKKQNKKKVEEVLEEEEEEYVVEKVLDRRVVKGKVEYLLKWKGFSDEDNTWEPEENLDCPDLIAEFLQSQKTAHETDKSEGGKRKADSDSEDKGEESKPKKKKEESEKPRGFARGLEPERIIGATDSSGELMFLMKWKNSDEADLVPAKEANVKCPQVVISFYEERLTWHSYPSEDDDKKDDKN
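HP1-beta protein (50 nM final) preincubated 30 min at room temperature with biotinylated H3(1-18)K9me3 peptide (50 nM) in PBS pH 7.4, 0.01% Tween-20, then compound added for 30 min. AlphaScreen streptavidin donor/nickel chelate acceptor beads (10 ug/mL final), 30 min dark, luminescence read.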
PLK1 PBD inh = inhibitors of human PLK1 polo-box domain binding; Plk1 PBD binding of FITC phosphopeptide, fluorescence polarization; Potency, µM, usual class: inhibitors; actives 2.8% (n = 360,000); AID 720504; note: series mostly up to about 57 µM; nearly all actives have a fitted effect of over 65% in size
L3MBTL1 block = inhibitors of human L3MBTL1; AID 485360; actives 0.66% (n = 230,000); AlphaScreen L3MBTL1–H3K9me1 peptide binding; Potency, µM (top dose mostly 57.1 µM), hits mostly inhibitors; note: nearly all actives have a fitted effect of over 60% in size
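L3MBTL1 (50 nM) pre-complexed 30 min with biotinylated H3(1-15)K9me1 peptide (75 nM), then compounds added for 30 min at room temperature; AlphaScreen streptavidin donor/nickel chelate acceptor beads (10 ug/mL final) read after 30 min dark incubation.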
BAZ2B block = inhibitors of human BAZ2B bromodomain | AID 504333 | Q9UIF8 | AlphaScreen BAZ2B-H3K14Ac peptide displacement | actives 4.4% (n = 360,000) | Potency, µM (doses to about 114 µM), hits mostly inhibitors; note: nearly all actives have a fitted effect of over 60% in size
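Protein-peptide AlphaScreen: BAZ2B 50 nM, b-H3K14Ac 50 nM, 1x PBS pH 7.4 + 0.01% Tween-20. Preincubation 30 min RT; cpd 30 min RT (top 110 uM); beads 20 min RT, light-protected.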
VDR inh = inhibitors of human vitamin D receptor | P11473 | VDR-SRC2-3 peptide fluorescence polarization, 2 h | Potency, µM, most hits filed as inhibitors | actives 0.93% (n = 400,000) | AID 504847
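Signal is fluorescence polarization, reporting how far test compounds block the interaction of VDR with the SRC2-3 coregulator peptide after a 2 h room-temperature incubation.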
JMJD2A Tudor inh = JMJD2A Tudor domain (human) inhibition | actives 4.4% (n = 390,000) | Potency, µM (doses to about 114 µM), most hits filed as inhibitors | AlphaScreen JMJD2A-Tudor / H3K4me3 peptide binding | O75164; note: nearly all actives have a fitted effect of over 50% in size
Of the large screens only hits and unclear results are named; the others gave an inactive call; ! = not active in a repeat. Calls come from the whole dose curve; as a rule, active = well fitted curve in the direction sought with a large enough effect; inconclusive = small, poorly fitted or top-dose-only effect, or another doubt; inactive = no such curve, though single readings can be large; an effect the other way counts as inactive or inconclusive.

Cc1cc(C(=O)N2CCN(c3cc(Cl)ccc3C)CC2)c2c(C)nn(-c3ccccc3)c2n1	none (no result: PLK1 PBD inh, L3MBTL1 block)
CNS(=O)(=O)c1cn(CC(=O)N2CCN(c3ccc(C)cc3C)CC2)cc1S(=O)(=O)NC	none (no result: PLK1 PBD inh, L3MBTL1 block)
O=C(NNC(=O)C1CCCN(S(=O)(=O)c2cccc(F)c2)C1)C1CC1 (stereo not drawn)	none
O=C(CCl)c1ccc2c(c1)CCN2C(=O)C1CCCCC1	PLK1 PBD inh 0.75µM, VDR inh 45µM (no result: L3MBTL1 block)
CCOC(=O)/C(C#N)=C/c1cn(CCC(=O)O)nc1-c1ccccc1	HP1b binding inh inconclusive, PLK1 PBD inh 30µM
CC1CCN(S(=O)(=O)c2ccc3c(c2)CCN3C(=O)C2CCC2)CC1	PLK1 PBD inh 24µM, JMJD2A Tudor inh inconclusive (no result: L3MBTL1 block)
COc1ccc2nc(/N=C\N(C)C)sc2c1	HP1b binding inh inconclusive, BAZ2B block 56.2µM
S=c1[nH]nc(-c2ccco2)n1/N=C/c1ccc(Cl)c(Cl)c1	PLK1 PBD inh 9.47µM, JMJD2A Tudor inh 79.4µM
Cc1sc2c(c1C)c(=O)n(CCc1ccccc1)c(=O)n2Cc1ccc(F)cc1	none (no result: PLK1 PBD inh, L3MBTL1 block)
COc1ccc(C2/C=C\CNCC(=O)N2Cc2ccc(F)cc2)cc1 (stereo not drawn)	VDR inh inconclusive (no result: L3MBTL1 block)
NC(=O)c1ccsc1NC(=O)c1cccs1	none (no result: L3MBTL1 block, BAZ2B block)
CCCCCCC=C1CCC(CN2CCCC2)C1=O (stereo not drawn)	PLK1 PBD inh 3.4µM (no result: HP1b binding inh, L3MBTL1 block, BAZ2B block, VDR inh, JMJD2A Tudor inh)
Cc1c(C)c2ccc(OCC(=O)NCCCn3ccnc3)c(C)c2oc1=O	BAZ2B block 79µM (no result: L3MBTL1 block)
Cc1ccc2nc(SCC(=O)N3CCC(Cc4ccccc4)CC3)nc(=O)n2c1	none
CCOc1ccc(C(=O)Nc2ccc(C(=O)OCc3cc(=O)n4c(C)csc4n3)cc2)cc1	none (no result: PLK1 PBD inh, L3MBTL1 block)
Cc1ccc(-n2c(N)c(C(=O)NCc3cccnc3)sc2=S)cc1	HP1b binding inh inconclusive, PLK1 PBD inh 28µM
Cc1ccccc1C1c2[nH]c3ccccc3c2CCN1Cc1cccn1-c1ncccn1 (stereo not drawn)	L3MBTL1 block inconclusive, BAZ2B block 25µM, JMJD2A Tudor inh inconclusive
Cc1cccc(CS(=O)(=O)c2nnc([C@H](Cc3ccccc3)NC(=O)OC(C)(C)C)o2)c1	PLK1 PBD inh 2.7µM, VDR inh inconclusive (no result: L3MBTL1 block)
OCC(O)CO	none (no result: HP1b binding inh, PLK1 PBD inh, L3MBTL1 block, BAZ2B block, JMJD2A Tudor inh)
CC(C)(C)N1C(=O)c2ccccc2NC(=O)N1Cc1ccccc1	none (no result: L3MBTL1 block)
O=C(NCc1ccccc1)c1ccc(-c2ccccc2C(F)(F)F)o1	VDR inh 112µM!
S=c1[nH]nc(-c2cccc(Cl)c2)n1/N=C/c1ccco1	JMJD2A Tudor inh 31.6µM (no result: L3MBTL1 block)
Cn1c(=O)c2c([nH]c(=S)n2CCCc2ccccc2)n(C)c1=O	HP1b binding inh 15.8µM, BAZ2B block 28.2µM, VDR inh 79.4µM, JMJD2A Tudor inh 5.01µM
COc1ccc(N2CCN(CCCNS(=O)(=O)c3c(C)noc3/C=C/N(C)C)CC2)cc1	L3MBTL1 block inconclusive, BAZ2B block 35µM (no result: HP1b binding inh, PLK1 PBD inh, VDR inh, JMJD2A Tudor inh)
CCc1ccc(-c2ccc(SCC(=O)NC3CCCC3)nn2)cc1	none (no result: HP1b binding inh, L3MBTL1 block, BAZ2B block, VDR inh, JMJD2A Tudor inh)
O=C(CSc1ccc(-c2ccco2)nn1)N1CCCC1	none (no result: L3MBTL1 block)
O=C(c1cc(Cl)ccc1Cl)N1CCc2ccccc21	PLK1 PBD inh 27µM, VDR inh inconclusive, JMJD2A Tudor inh inconclusive
Cc1cc(Nc2ccc([N+](=O)[O-])cc2)c2ccccc2n1	none
CN1C(C(=O)N2CCc3ccccc3C2)=CC(c2ccc(F)cc2)=NS1(=O)=O	none (no result: L3MBTL1 block)
COc1cccc(-n2nc(C(=O)O)c3ccccc3c2=O)c1	none
Cc1cc([N+](=O)[O-])ccc1N=Nc1c(N)[nH]n(-c2ccccc2)c1=O	HP1b binding inh inconclusive, PLK1 PBD inh inconclusive, VDR inh inconclusive
COC(=O)Nc1ccc(SCC(=O)c2cccc([N+](=O)[O-])c2)cc1	PLK1 PBD inh 13µM, VDR inh inconclusive, JMJD2A Tudor inh inconclusive (no result: L3MBTL1 block)
CC1=Nn2c(nnc2-c2ccccn2)SC1	BAZ2B block 50µM, JMJD2A Tudor inh 22µM

Screening results (PubChem BioAssay)
